Lassa entry inh: blocks Lassa virus binding to or entry into cells; Lassa virus pseudotype entry inhibition, cell reporter; Potency, µM (top dose mostly 37.9 µM), for the others: top-dose activity change, negative = inhibition, most hits filed as inhibitors; 300,000 tested, 1.2% active; calls by dose curve; tested in HEK293 cells; further: potency means the concentration at half of the fitted maximal effect; nearly all actives have a fitted effect of over 50% in size
HCMV antiviral: inhibitors of human cytomegalovirus; HFF cells, HCMV-luciferase reporter, 72 h; hits give low values; activity change, negative = inhibition, % at 57.5 µM; 410,000 tested, 4.5% active; in the data active means activity change below about -60%; inconclusive means no clear call, values can overlap the other calls; inactive means above about -39%
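Luciferase read-out from HCMV-luciferase-infected HFFs (MOI 1 PFU/cell) 72 h post infection at 37C; compounds added after 16 h cell attachment; activity normalized between buffer-only basal and Salinomycin (10uM) inhibitor controls.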
MARV entry inh: blocks Marburg virus binding to or entry into cells; AID 540276; Potency, µM (titrated, usually from 37.8 µM), for the others: at the highest dose activity change, negative = inhibition, actives largely listed as inhibitors; 300,000 tested, 1.8% active; Marburg virus pseudotyped entry inhibition, cell reporter; calls by dose curve; tested in HEK293 cells; further: potency means the concentration at half of the fitted maximal effect
Pf growth 48h: P. falciparum growth inhibition at 48 hours (one generation). P. falciparum luciferase growth in erythrocytes, 48 h. Potency, µM (highest dose often 28.7 µM), inactives show at the top dose activity change, negative = inhibition, usual class: inhibitors. 310,000 tested, 5.9% active. AID 504832; further: potency means the concentration at half of the fitted maximal effect
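Luciferase-expressing parasites in RBCs, 2% Hct / 0.1% parasitemia final; RPMI 1640 + 0.5% Albumax; 37 C, 5% CO2, one generation; luminescence read-out, lower signal = inhibition.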
Pf growth 96h: inhibits malaria parasite growth, 96 h; P. falciparum luciferase reporter growth, 96 h; Potency, µM (highest dose often 28.7 µM), for inactives: at the top dose activity change, negative = inhibition, usual class: inhibitors; 320,000 tested, 6.9% active; AID 504834; further: potency means the concentration at half of the fitted maximal effect
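Cell-based qHTS: luciferase-tagged P. falciparum in erythrocytes (2% hematocrit, 0.05% parasitemia final) incubated with compounds for 96 hours, 37 C, 5% CO2; luciferase detection reagent then added and luminescence measured.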
HCV inhibitor: HCV inhibition. Potency, µM (series often up to 41.8 µM), for the others: top-dose activity change, negative = inhibition, most hits filed as inhibitors. Huh7.5.1 HCVcc-Cre infection, luciferase reporter, 44 h. 340,000 tested, 3.4% active. AID 651820; further: potency means the concentration at half of the fitted maximal effect
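1,000 cells/well; 4 h culture; + compound; + HCVcc-Cre (~0.5 moi); 44 h; luciferase substrate, RT 15 min; read 15 sec.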
* = called active by the depositor; ? = inconclusive; / = no result given; [ ] = another dose, or the depositor's remark. Shown are actives, neighbours in structure and some others; about 14% of the full set was active somewhere. Unless noted, the call rests on the fitted dose curve; in most records, active means well fitted inhibition curve with a large enough effect; inconclusive means small, poorly fitted or top-dose-only effect, or another doubt; inactive means no such curve, though single readings can be large or run the other way. On the % scale 0 is the no-effect control and ±100 the full control effect.

SMILES	Lassa entry inh	HCMV antiviral	MARV entry inh	Pf growth 48h	Pf growth 96h	HCV inhibitor
COc1cc(NC(C)CCCNC(C)C)c2ncccc2c1OC (configuration not stated)	-22%	-82*	1%	/	/	?
O=C(Nc1ccccc1C(F)(F)F)c1cc(S(=O)(=O)N2CCOCC2)ccc1F	33%[14.3 µM]	-13	-8%	10%	0.93µM*	21%
Fc1cccc(NC(=S)N2CCN(c3ccccn3)CC2)c1	13µM*	-3	-7%	0%	-10%	-31%
Brc1ccc(-c2ccc3c(n2)CCCN3Cc2ccccn2)cc1	/	20	/	/	/	/
CCc1cccc(NC(=O)Cn2ncc3c([nH]c4ccc(C)cc43)c2=O)c1	?	9	/	/	/	/
COc1ccc(N2CC(C(=O)Nc3nccs3)CC2=O)cc1 (configuration not stated)	3%	-78*	28%	11%	-52%	17%
CCOC(=O)[C@]12CCCC=C1N(Cc1ccc(Cl)cc1Cl)C(=O)[C@H](CC(=O)NCc1ccc(OC)c(OC)c1)C2	/	-71*	/	/	/	/
COCCN1C(=O)CN(S(C)(=O)=O)CC1(C)C(=O)Nc1ccc2c(c1)OCCO2 (configuration not stated)	/	1	/	/	/	/
Cc1ccc(CNC(=O)CSc2nnc(C)c3c(C)n(-c4ccccc4)nc23)cc1	-9%[46.1 µM]	-29	/	/	/	/
COCCCNC(=O)CNC(=O)c1nn(-c2ccc(OC)cc2OC)c(=O)c2ccccc12	/	-8	/	/	?	17%
CCOC(=O)C1CCN(C(=O)Cn2c(=O)cc(C)c3c(C)nn(C)c32)CC1	?	-10	/	/	/	/
CC(C)c1ccc(OC(=O)c2cc(-c3ccccc3)on2)cc1	-4%[46.1 µM]	55	13%[46.1 µM]	/	/	/
CC(=O)c1cccc(NC(=O)C2CCCN(S(=O)(=O)c3ccc(F)cc3)C2)c1 (configuration not stated)	-11%	-19	-12%	-10%	/	?
O=C(O)c1ccc(S(=O)(=O)N2CCc3ccccc3C2)cc1	/	?	/	-9%	9.3µM*	14%
CC12C=C(/C=C/c3ccc(F)cc3)C(C)(C1)C(c1ccc(F)cc1)CC2=O (configuration not stated)	/	/	9%[14.2 µM]	/	/	/
COc1ccc(C2CC(=O)C3=C(C2)NC(C)=C(C#N)C3c2ccc(N(C)C)cc2)cc1 (configuration not stated)	13µM*	3	?	6.6µM*	10%	13%
COc1cc(NC(=O)CC(c2cccs2)N2Cc3ccccc3C2=O)cc(OC)c1OC (configuration not stated)	5%[46.1 µM]	-5	/	/	/	/
COc1ccc(CCNC(=O)CSc2nc3[nH]ncc3c(=O)n2-c2ccccc2Br)cc1OC	/	-18	/	?	39%	?
CCCCCCc1cc2cc(-c3nnc(-c4ccccc4O)o3)c(=O)oc2cc1O	-1%	-104*	19%	-17%	/	?
CC(C)(C)c1ccc(C(=O)Nc2ccc(F)cc2)s1	?	-17	?	31%	5%	?
Cc1ccc(/C=N/NC(=O)c2ccc(Cn3cc([N+](=O)[O-])cn3)o2)cc1	-13%	-26	14%	18%	-22%	-10%
COc1cccc(CN2CCN(Cc3ccc(C)o3)CC2CCO)c1 (configuration not stated)	/	-12	/	0%	13µM*	4%
Cc1cccc(/C=C2/SC(=O)N(Cc3ccccc3)C2=O)n1	-9%	-7	1%	/	2.6µM*	9%
COC(=O)c1ccc(CN2C(=O)[C@]3(O[C@H](C)CC4=CCCC43)c3c(Br)cccc32)cc1 (some centres not stated)	/	/	5%[14.2 µM]	/	/	/
CC(=Nc1ccc(O)cc1)c1sc2ccccc2c1O	5%	-20	12%[46.1 µM]	128%	42%	13µM*
CC(=O)NCCNC(=O)c1ccc(CSc2ccc(Cl)cc2)cc1	18%[46.1 µM]	20	?	228%	239%	7%
CCOC(c1cc(OC)cc([N+](=O)[O-])c1OC)C(C)C(OC)[C@@H](C)/C=C/CC(=O)OC (some centres not stated)	/	/	1%[14.2 µM]	/	/	/
COCCCNC(=O)c1oc2c(c1C)-c1nn(Cc3ccc(Cl)cc3)cc1CC2	-12%[46.1 µM]	-17	/	/	/	/

Bioassay records from PubChem BioAssay.
